About 79,000 compounds went through this panel and 15% of them were active in at least one assay; those are over-represented in the sample as a whole. A number with no mark means an inactive call. Calls of active or inactive are those of the source. Rule as the data show it: active = growth inhibition above about 70%; inactive = the rest.
Assays:
[1] = NCI Yeast Anticancer Drug Screen. Data for the rad50 strain (AID 155);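 also: 0% = growth of vehicle-only cultures of the same strain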; details: S. cerevisiae rad50 strain growth inhibition, stronger effect = higher value
Procedure, shortened: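 Genetically altered yeast (DNA repair pathway); compound treatment; growth inhibition vs vehicle ctrl.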

[2] = NCI Yeast Anticancer Drug Screen. Data for the mec2-1 strain (AID 157); details: S. cerevisiae mec2-1 strain, stronger effect = higher value
Procedure, shortened: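 Test agents were screened against the mec2-1 yeast strain, with defined DNA repair or cell cycle alteration. Growth was scored as inhibition against vehicle-only controls.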

[3] = NCI Yeast Anticancer Drug Screen. Data for the sgs1 mgt1 strain (AID 161);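 also: 0% = growth of cultures given vehicle only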; details: S. cerevisiae sgs1 mgt1 strain, stronger effect = higher value
Procedure, shortened: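 Mutant yeast exposed to compound; growth scored against vehicle-only wells.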

[4] = NCI Yeast Anticancer Drug Screen. Data for the cln2 rad14 strain (AID 165);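 also: 0% = growth equal to vehicle treated cultures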; details: S. cerevisiae cln2 rad14 strain, stronger effect = higher value
Procedure, shortened: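 Growth of compound-exposed yeast (cln2 rad14 genotype) measured and expressed as inhibition relative to vehicle.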

[5] = NCI Yeast Anticancer Drug Screen. Data for the bub3 strain (AID 167); details: S. cerevisiae bub3 mutant strain, stronger effect = higher value
Procedure, shortened: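 Yeast carrying a defined mutation is treated with each compound, and growth is compared with that of vehicle-exposed cells to give inhibition.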

[6] = NCI Yeast Anticancer Drug Screen. Data for the mlh1 rad18 strain (AID 175); details: S. cerevisiae mlh1 rad18 strain growth inhibition, stronger effect = higher value
Procedure, shortened: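 In this whole-cell yeast screen, a strain with altered DNA damage repair is challenged with compound, and its growth is measured against matched vehicle-treated controls.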

[7] = at 5.0 µM (retest, dose inferred, filed as 0.5)
[8] = at 50.0 µM (retest, dose inferred, filed as 5.0)

Compound	growth inhibition [1, 7]	growth inhibition [1, 8]	growth inhibition ([1]; at 50.0 µM)	growth inhibition [2, 7]	growth inhibition [2, 8]	growth inhibition ([2]; at 50.0 µM)	growth inhibition [3, 7]	growth inhibition [3, 8]	growth inhibition ([3]; at 50.0 µM)	growth inhibition [4, 7]	growth inhibition [4, 8]	growth inhibition ([4]; at 50.0 µM)	growth inhibition [5, 7]	growth inhibition [5, 8]	growth inhibition ([5]; at 50.0 µM)	growth inhibition [6, 7]	growth inhibition [6, 8]	growth inhibition ([6]; at 50.0 µM)
O=C(CCl)OCC(Cl)Cl	3%	2%	1.25%	4%	2%	-2.5%	1%	6%	10.4%	2%	-4%	19.6%	-2%	-3%	6.65%	9%	3%	20.6%
[Se]c1ncnc2nc[nH]c12	21%	57%	57.9%	15%	37%	38.7%	13%	41%	37.9%	11%	23%	2.25%	-2%	60%	39.2%	17%	68%	84.2% (active)
CCCCCCC1CC2(Cl)C(Cl)=C(Cl)C1(Cl)C2(Cl)Cl (configuration not stated)	32%	99% (active)	99.7% (active)	34%	100% (active)	99.8% (active)	53%	99% (active)	99.8% (active)	19%	99% (active)	99.6% (active)	20%	99% (active)	99.7% (active)	54%	99% (active)	99.5% (active)
CC1CN1C1=C(F)C(=O)C(N2CC2C)=C(F)C1=O (configuration not stated)	98% (active)	99% (active)	90.8% (active)	100% (active)	99% (active)	94% (active)	99% (active)	99% (active)	91% (active)	99% (active)	99% (active)	91% (active)	99% (active)	99% (active)	92.5% (active)	99% (active)	99% (active)	91.5% (active)
CS/C([S-])=N/N=C/c1ccccn1.[Cl][Pt+]	1%	58%	82.2% (active)	3%	80% (active)	38%	20%	96% (active)	89.6% (active)	-3%	29%	9.15%	-4%	77% (active)	19.6%	33%	93% (active)	64.2%
CCOP(=O)(OCC)Oc1ccc([N+](=O)[O-])cc1	8%	-5%	0.55%	-10%	-13%	2.65%	12%	16%	-7%	6%	7%	38.7%	-4%	14%	9.8%	13%	4%	3.55%
C=Cc1cc(OC)c2c(c1)c(=O)oc1c2cc(OC)c2c(O)ccc(C3OC(C)C(O)C(C)(O)C3O)c21 (configuration not stated)	96% (active)	97% (active)	90.8% (active)	97% (active)	97% (active)	91.8% (active)	97% (active)	98% (active)	90.3% (active)	97% (active)	97% (active)	90.1% (active)	97% (active)	98% (active)	89.4% (active)	96% (active)	96% (active)	89.9% (active)
CCCCCCCCCCCCCCCc1cccc(O)c1O	-2%	-7%	51.2%	-2%	3%	92.1% (active)	-1%	27%	51.5%	-4%	-8%	-5.3%	1%	-4%	48.4%	-6%	7%	82.7% (active)
CC(O[Si](c1ccccc1)(c1ccccc1)C(C)(C)C)[C@H](NC(=O)OC(C)(C)C)C(=O)O (some centres not stated)	-13%	58%	86% (active)	-4%	97% (active)	86.3% (active)	13%	47%	88% (active)	-15%	98% (active)	89.6% (active)	-9%	95% (active)	55.5%	1%	68%	92.9% (active)

Reference: PubChem BioAssay (NCI)
